Activity (max response) and Potency data for 37 compounds are collected here from PubChem BioAssay (NCATS).

Records with an inconclusive call do not appear. Where a call stands in place of a potency, no number is given. Unmarked numbers belong to inactive results. Calls of active or inactive are those of the source. Calls come from the whole dose curve; as a rule, active = well fitted cell-killing curve with a large enough effect; inconclusive = small, poorly fitted or top-dose-only effect; inactive = flat fitted curve, though single readings scatter.
Potency is the fitted concentration of half-maximal effect.

The nature of the first test: Cellular viability qHTS for adrenocortical cancer (ACC) cell line SW-13 (AID 1963989).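 For Activity (max response): cells grown in serum-free medium with ITS supplement.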 Note: nearly all actives have a fitted effect of over 65% in size. The conditions noted are these: SW-13 ACC cells viability, CellTiter-Glo, 48 h; activity (max response): stronger effect = lower value. In a few lines:
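SW-13 cells in ITS-supplemented serum-free DMEM were plated overnight, then exposed for 48 h at 37C to compound titrations (up to 46 uM final). Viability was read by CellTiter-Glo luminescence; four-parameter logistic fits gave IC50 and efficacy.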
For orientation: qHTS replaces the single test concentration by a dilution series.
As to `CCc1cccc2c(CCO)c[nH]c12`, the activity (max response) is 12.9%.
In the case of `C[C@H](N)[C@H](O)c1cccc(O)c1`, the activity (max response) is 0.409%.
On the same count and under the same terms, to `CCCCOC(=O)CCCCCCCCC(=O)OCCCC` belongs 11.1%; to `CCNC(=O)/C=C/c1cccc(Br)c1`, -10.3%.
In the case of `Cc1c(C)c2c(c(C)c1OC(=O)c1cccnc1)CC[C@@](C)(CCC[C@H](C)CCC[C@H](C)CCCC(C)C)O2`, the activity (max response) was -0.414%.
Same read-out and setting: to `NC(=O)NC1NC(=O)NC1=O` (stereo unspecified) belongs 10.7%; to `CC(C)(C)NCC(O)COc1cccc2c1CCC(=O)N2` (stereo unspecified), 3.97%; to `Cc1nc(-c2ccc(Cl)cc2)oc1COC(C)(C)C(=O)O`, -4.84%.
Same read-out and setting: to `CCN(CC)CCNC(=O)c1ccc(N)cc1` belongs 13%; to `CC(C)CCCC(C)NCCC(C)C` (stereo unspecified), -7.26%; to `CC1(C)O[C@@H]2[C@@H](CO[C@@]3(COS(N)(=O)=O)OC(C)(C)O[C@@H]23)O1`, 9.55%.
On the same count and under the same terms, to `Nc1c2c(nc3ccccc13)CCCC2O` (stereo unspecified) belongs 13%.
Consider `O=C1CC(c2ccc(Cl)cc2)CC(=O)N1`, for which the activity (max response) is 13.6%.
Same read-out and setting: to `NC(=O)COCCN1CCN(C(c2ccccc2)c2ccc(Cl)cc2)CC1` (stereo unspecified) belongs 0.82%; to `OC[C@H]1O[C@@H](n2cnc3c2NC=NC[C@H]3O)C[C@@H]1O`, 12.8%; to `CC(=O)N[C@@H](CCC(=O)O)C(=O)O`, 10.8%.
`COc1cc(S(N)(=O)=O)cc(C(=O)O)c1OC`: the activity (max response) is 10.1%.
The same measure, in the same setting: to `C=Cc1c(C)c2cc3[nH]c(cc4nc(cc5nc(cc1[nH]2)C(C)=C5CCC(=O)O)C(CCC(=O)O)=C4C)c(C)c3C=C` belongs -8.14%.
For `C=CC(=O)Nc1cccc(Nc2nc(Nc3ccc(N4CCN(C(C)=O)CC4)cc3OC)ncc2C(F)(F)F)c1`, the Potency is 2.24 µM (active).
As for `CC1=NS(=O)(=O)c2cc(Cl)ccc2N1`, the activity (max response) is 8.23%.

A further test in a line: Cellular viability qHTS for adrenocortical cancer (ACC) cell line NCI-H295R (AID 1963990). Note: nearly all actives have a fitted effect of over 60% in size. The settings on record: CellTiter-Glo ATP luminescence, 48 h; series mostly up to 46.1 µM. In a few lines:
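Luminescent ATP read-out (CellTiter-Glo, 20 min RT) after 48 h drug exposure of NCI-H295R cells; a titration up to 46 uM final. Data normalized to doxorubicin (100% inhibition) and DMSO (0%); 4-parameter fit gives IC50, max response.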
Turning to `CCc1cccc2c(CCO)c[nH]c12`, the Potency entry was “inactive”.
`CCCCCCCCCCCCCCCCN`: the Potency entry is “inactive”.
For the compound `C[C@H](N)[C@H](O)c1cccc(O)c1`, the Potency result was “inactive”.
Still for that read-out and setting: to `O=c1[nH]c(=O)n([C@H]2C[C@H](O)[C@@H](CO)O2)cc1C(F)(F)F` belongs “inactive”; to `CCCCOC(=O)CCCCCCCCC(=O)OCCCC`, “inactive”.
The same measure, in the same setting: to `Nc1ccc(C(=O)O)cc1` belongs “inactive”; to `CCNC(=O)/C=C/c1cccc(Br)c1`, “inactive”; to `CCn1c(=O)c(-c2ccc(-c3cncs3)cc2Cl)cc2cnc(Nc3ccc(N4CCN(C)CC4)cc3)nc21`, “inactive”.
The same measure, in the same setting: to `NC(=O)NS(=O)(=O)c1ccc(N)cc1` belongs “inactive”; to `O=C1CC[C@@H](C(=O)O)N1`, “inactive”; to `Cc1c(C)c2c(c(C)c1OC(=O)c1cccnc1)CC[C@@](C)(CCC[C@H](C)CCC[C@H](C)CCCC(C)C)O2`, “inactive”.
On to `CNC(=O)CN(CCN(CCN(CC(=O)[O-])CC(=O)NC)CC(=O)[O-])CC(=O)[O-].O.[Gd+3]`, for which the Potency entry is “inactive”.
The same measure, in the same setting: to `NC(=O)NC1NC(=O)NC1=O` (stereo unspecified) belongs “inactive”; to `O=C(/C=C/c1ccc(O)c(O)c1)O[C@@H]1C[C@@](OC(=O)/C=C/c2ccc(O)c(O)c2)(C(=O)O)C[C@@H](O)[C@@H]1O`, “inactive”.
Still for that read-out and setting: to `OCc1ccccc1O` belongs “inactive”; to `CC(C)(C)NCC(O)COc1cccc2c1CCC(=O)N2` (stereo unspecified), “inactive”.
Take `Cc1nc(-c2ccc(Cl)cc2)oc1COC(C)(C)C(=O)O`: the Potency result was “inactive”.
Take `NC(=O)C1(N2CCCCC2)CCN(CCCC(=O)c2ccc(F)cc2)CC1`: the Potency entry is “inactive”.
Take `CCN(CC)CCNC(=O)c1ccc(N)cc1`: the Potency entry was “inactive”.
As to `CC(C)(C)c1ccc(C(O)CCCN2CCC(C(O)(c3ccccc3)c3ccccc3)CC2)cc1` (stereo unspecified), the Potency is 4.11 µM (active).
Still for that read-out and setting: to `CC(=O)Nc1nnc(S(N)(=O)=O)s1` belongs “inactive”; to `CC(C)CCCC(C)NCCC(C)C` (stereo unspecified), “inactive”.
The same measure, in the same setting: to `Cn1c(=O)c2c(ncn2C)n(C)c1=O` belongs “inactive”.
Consider `CC1(C)O[C@@H]2[C@@H](CO[C@@]3(COS(N)(=O)=O)OC(C)(C)O[C@@H]23)O1`, for which the Potency result is “inactive”.
The same measure, in the same setting: to `Cc1[nH]c(C)c(Cl)c(=O)c1Cl` belongs “inactive”; to `Cc1nc(-c2cn3c(n2)-c2ccc(-c4cnn(C(C)(C)C(N)=O)c4)cc2OCC3)n(C(C)C)n1`, 2.51 µM (active).
As for `CC(C)=CCNc1ncnc2c1ncn2[C@@H]1O[C@H](CO)[C@@H](O)[C@H]1O`, the Potency was 7.31 µM (active).
Same read-out and setting: to `Nc1c2c(nc3ccccc13)CCCC2O` (stereo unspecified) belongs “inactive”.
As for `O=c1[nH]c(=O)n([C@H]2CCCO2)cc1F`, the Potency result is “inactive”.
On the same count and under the same terms, to `O=C1CC(c2ccc(Cl)cc2)CC(=O)N1` belongs “inactive”.
With `NC(=O)COCCN1CCN(C(c2ccccc2)c2ccc(Cl)cc2)CC1` (stereo unspecified), the Potency entry was “inactive”.
